Molecules are shown by their SMILES. Values joined by “and” are separate entries in the source; they are usually repeats but may differ in a detail not shown here. Equal values may be shown once.

The target in assay [1] is Bromodomain-containing protein 4 (Homo sapiens) (UniProt O60885). Conditions: Compound concentration 20.0 uM, Protein concentration 2.0 uM, Result type QC Liability.
Assay [2] deals with T1, Transcription intermediary factor 1-alpha (Homo sapiens) (UniProt O15164).
T1 sequence (whole entry): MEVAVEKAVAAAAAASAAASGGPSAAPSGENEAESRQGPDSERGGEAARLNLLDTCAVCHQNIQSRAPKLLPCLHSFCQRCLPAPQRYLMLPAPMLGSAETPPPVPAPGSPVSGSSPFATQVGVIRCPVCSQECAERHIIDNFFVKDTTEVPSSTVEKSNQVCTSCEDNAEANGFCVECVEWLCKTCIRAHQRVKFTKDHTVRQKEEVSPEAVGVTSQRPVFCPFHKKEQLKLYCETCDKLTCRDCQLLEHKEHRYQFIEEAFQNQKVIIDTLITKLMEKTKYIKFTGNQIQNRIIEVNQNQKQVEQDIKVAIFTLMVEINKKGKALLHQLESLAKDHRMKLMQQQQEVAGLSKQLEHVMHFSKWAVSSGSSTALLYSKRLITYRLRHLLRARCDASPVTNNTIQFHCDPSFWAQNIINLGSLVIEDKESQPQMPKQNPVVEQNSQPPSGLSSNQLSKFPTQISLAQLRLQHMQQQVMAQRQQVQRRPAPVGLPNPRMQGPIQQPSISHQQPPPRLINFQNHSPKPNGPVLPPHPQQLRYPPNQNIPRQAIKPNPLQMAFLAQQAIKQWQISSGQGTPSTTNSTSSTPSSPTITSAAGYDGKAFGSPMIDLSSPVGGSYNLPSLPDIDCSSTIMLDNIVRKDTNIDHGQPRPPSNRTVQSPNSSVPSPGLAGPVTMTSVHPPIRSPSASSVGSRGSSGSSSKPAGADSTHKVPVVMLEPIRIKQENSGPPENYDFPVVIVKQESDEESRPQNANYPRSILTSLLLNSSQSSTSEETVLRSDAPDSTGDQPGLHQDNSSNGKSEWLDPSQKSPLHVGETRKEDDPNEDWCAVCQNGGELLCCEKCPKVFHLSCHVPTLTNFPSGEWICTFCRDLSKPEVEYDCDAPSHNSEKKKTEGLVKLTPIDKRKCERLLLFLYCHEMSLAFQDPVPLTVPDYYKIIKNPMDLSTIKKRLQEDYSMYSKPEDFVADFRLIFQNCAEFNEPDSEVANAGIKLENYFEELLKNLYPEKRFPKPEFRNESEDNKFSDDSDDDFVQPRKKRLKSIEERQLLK
Conditions: Compound concentration 20.0 uM, Protein concentration 2.0 uM, Result type QC Liability.

Broadly, the ΔTm is the shift of the melting midpoint relative to a reference. On to `COc1cc(Nc2cnc(C#N)c(O[C@H](C)CN(C)C)n2)ncc1-c1cnn(C)c1`, for which the figures for the shift in melting temperature (ΔTm) in assay [1] and in assay [2] were -1.55 °C and -2.76 °C, respectively.

Turning to `O=C1CN(c2ccccc2F)C(NCCN2CCOCC2)=C1c1nc2cc(Br)ccc2c(=O)[nH]1`, the ΔTm was -12.3 °C in assay [1] and 0.25 °C in assay [2].

As to `O=C1Nc2ccc(I)cc2/C1=C/c1cc(Br)c(O)c(Br)c1`, the results for the ΔTm in assay [1] and in assay [2] were -0.9 °C and -2.17 °C, respectively.

Regarding `CC(C)(C)c1cnc(CSc2cnc(NC(=O)C3CCN(CC(=O)NCCOCCOCCOCCNc4cccc5c4C(=O)N(C4CCC(=O)NC4=O)C5=O)CC3)s2)o1` (stereo unspecified), the ΔTm is -1.66 °C in assay [1] and -1.74 °C in assay [2].

Take `CCN1C(=O)/C(=C(\NC2CCN(C)CC2)c2ccc3c(c2)OCO3)c2cc(C(C)=O)ccc21`: the figures for the shift in melting temperature (ΔTm) in assay [1] and in assay [2] were -12 °C and 0.3 °C, respectively.

`CCc1ccc(N(CC(C)C)S(=O)(=O)c2ccc(OCC3CCOCC3)c(CO)c2)cc1`: the values for the ΔTm in assay [1] and in assay [2] were -3.99 °C and -0.46 °C, respectively.

Turning to `Cc1cc(C)nc(Nc2ncc(C(=O)NCCc3c(C)[nH]c4ccccc34)cn2)c1`, the ΔTm was -0.8 °C in assay [1] and -1.3 °C in assay [2].

For the compound `C[C@@H]1COCCN1c1cc(=O)n2c(n1)N(Cc1cncc(Cl)c1)[C@H](C(F)(F)F)CC2`, the values for the shift in melting temperature (ΔTm) in assay [1] and in assay [2] were -0.07 °C and -0.61 °C, respectively.

For `Cn1c(C2(NC(=O)c3ccc(NCC4CCCCC4)nc3)CCC2)nc2ccc(/C=C/C(=O)O)cc21`, the results for the shift in melting temperature (ΔTm) in assay [1] and in assay [2] were 0.73 °C and 0.39 °C, respectively.

As for `COc1ccc(N(C(=O)Nc2c(C)cccc2C)c2cc(Nc3ccc(N4CCN(C)CC4)cc3)ncn2)c(OC)c1`, the results for the ΔTm in assay [1] and in assay [2] were 2.62 °C and 0.7 °C, respectively.

For the compound `COc1cc2ncnc(Nc3ccc4c(cnn4Cc4ccccc4)c3)c2cc1OC`, the ΔTm was -0.65 °C in assay [1] and -2.15 °C in assay [2].

Turning to `CCC(=O)N[C@@H]1CC[C@H](C(=O)N(C)c2ccc(-c3nc4ccccc4o3)cc2)C1`, the values for the ΔTm in assay [1] and in assay [2] were -0.34 °C and 0.25 °C, respectively.

Take `Nc1c(CC(=O)O)cccc1C(=O)c1ccc(Br)cc1`: the ΔTm is -0.6 °C in assay [1] and -0.77 °C in assay [2].

`CC(=O)c1c(C)c2cnc(Nc3ccc(N4CCN(CCOCCOCCOCCNC(=O)COc5cccc6c5C(=O)N(C5CCC(=O)NC5=O)C6=O)CC4)cn3)nc2n(C2CCCC2)c1=O` (stereo unspecified): the values for the ΔTm in assay [1] and in assay [2] were -1.51 °C and 0.27 °C, respectively.

Regarding `CCCS(=O)(=O)Nc1ccc(F)c(Nc2ncnc3cnc(-n4cnc(C)c4)nc23)c1F`, the ΔTm in assay [1] is -2.57 °C; in assay [2], -1.9 °C.

As to `Cc1c(CN2CCC3(CC2)CN(c2ncnc4sc(CC(F)(F)F)cc24)C3)ccc2c1cc(C#N)n2CC(N)=O`, the ΔTm stood at 1.17 °C in assay [1] and 0.7 °C in assay [2].

As for `CC1CCN(C(=O)[C@@H](CCn2cccc2C#N)NS(=O)(=O)c2cccc3[nH]ccc23)CC1`, the thermal shift (ΔTm) in assay [1] was -1.03 °C; in assay [2] it was 0.52 °C.

As for `Cc1c(-c2c(F)cc(C(N)=O)c3[nH]c4c(c23)CC[C@H](C(C)(C)O)C4)cccc1-n1c(=O)c2cccc(F)c2n(C)c1=O`, the ΔTm in assay [1] was -0.86 °C; in assay [2] it was 0.6 °C.

Regarding `C=CC(=O)Nc1ccc(C(=O)Nc2[nH]nc3c2CN(C(=O)N[C@H](CN(C)C)c2ccccc2)C3(C)C)cc1`, the ΔTm in assay [1] is 0.61 °C; in assay [2], -2.21 °C.

`CNC(=O)c1ccc2c(c1)ncn2-c1ccc(CC(=O)OC(C)(C)C)cc1`: the figures for the thermal shift (ΔTm) in assay [1] and in assay [2] were -0.5 °C and -3.2 °C, respectively.

For `Cc1cc2c(cc(C(=O)N[C@H](CO)c3ccc(S(=O)(=O)CC(=O)O)cc3)n2C)c(Cl)c1Cl`, the ΔTm in assay [1] was 2.14 °C; in assay [2], -0.18 °C.

For the compound `C[S+]([O-])c1ccc(-c2nc(-c3cccc(I)c3)c(-c3ccncc3)[nH]2)cc1` (stereo unspecified), the ΔTm in assay [1] was -3.51 °C; in assay [2] it was -2.56 °C.

Regarding `N#C/C(=C\c1ccc(O)c(O)c1)C(=O)OCCc1cccs1`, the values for the ΔTm in assay [1] and in assay [2] were -0.61 °C and 0.49 °C, respectively.

Turning to `COc1ccc(COc2ccc(Cc3cnc(N)nc3N)cc2OC)cc1`, the ΔTm in assay [1] is -1.17 °C; in assay [2], -1.22 °C.

In the case of `O=C(O)c1cc(-c2ccccc2)ccc1O`, the results for the ΔTm in assay [1] and in assay [2] were -1.31 °C and -1.78 °C, respectively.

Take `Cn1cc(C(=O)O)c2ccc(N3CCC(OCc4c(-c5c(Cl)cccc5Cl)noc4C4CC4)CC3)cc21`: the ΔTm in assay [1] was -1.74 °C; in assay [2], -2.91 °C.

Turning to `CCN1C(=O)N(c2c(F)c(OC)cc(OC)c2F)Cc2cnc3[nH]c(CN4CCOCC4)cc3c21`, the values for the ΔTm in assay [1] and in assay [2] were -1.4 °C and -3.85 °C, respectively.

Turning to `CN(C)[C@H]1CC[C@H](Nc2ncc3ncnc(Nc4ccc(F)c(Cl)c4)c3n2)CC1`, the figures for the shift in melting temperature (ΔTm) in assay [1] and in assay [2] were -0.7 °C and -1.12 °C, respectively.

`Cc1cn(CCN2CCN(c3ccccc3-c3cc(C#N)cc(C(=O)NCCCN4CCCC4)c3)CC2)c2ccccc12`: the shift in melting temperature (ΔTm) in assay [1] was -2.78 °C; in assay [2], -1.92 °C.

With `CN(CCCCCCC1=C(c2cc(F)cc(F)c2)CCCc2cc(O)ccc21)CCCCS(=O)(=O)CCCC(F)(F)F`, the values for the ΔTm in assay [1] and in assay [2] were 1.66 °C and 1.21 °C, respectively.

As for `Cc1c(N2CCCC2)nc2ccc(Br)cc2c1C(=O)NC[C@H](CCC(=O)O)c1ccccc1Cl`, the shift in melting temperature (ΔTm) in assay [1] was -0.88 °C and -3.16 °C; in assay [2] it was 0.3 °C and -2.24 °C.

Regarding `O=C(NCc1ccc(F)cc1)C1CCN(S(=O)(=O)c2cc(Cl)cc(Cl)c2)CC1`, the thermal shift (ΔTm) in assay [1] is -0.4 °C; in assay [2], 0.44 °C.

With `CN(C)C/C=C/C(=O)Nc1ccc(C(=O)Nc2cccc(Nc3ncc(Cl)c(-c4c[nH]c5ccccc45)n3)c2)cc1`, the shift in melting temperature (ΔTm) in assay [1] was -2.3 °C; in assay [2], -1.56 °C.

As for `COc1ccc(Br)cc1S(=O)(=O)NC(=O)/C=C/c1cc(Cl)ccc1Cc1ccc2ccccc2c1`, the shift in melting temperature (ΔTm) in assay [1] was -4.74 °C; in assay [2] it was -0.55 °C.

Regarding `CC(=O)N1CCC(c2ccc(C(=O)NC3=NCCN3)cc2C(F)(F)F)CC1`, the values for the ΔTm in assay [1] and in assay [2] were -0.26 °C and 0.31 °C, respectively.

For `CC(C)(C)OC(=O)CN(Cc1ccc(Cl)cc1)Cc1ccc([N+](=O)[O-])s1`, the ΔTm was -2.44 °C in assay [1] and -2.89 °C in assay [2].

In the case of `CC(=O)c1c(C)c2cnc(Nc3ccn(C)n3)nc2n(C2CCCC2)c1=O`, the results for the shift in melting temperature (ΔTm) in assay [1] and in assay [2] were -0.76 °C and -2.16 °C, respectively.

On to `CC[C@@H](Nc1c(C#N)c(-c2ccc(-c3cccc(C)c3F)cc2)nc2cnccc12)C(=O)O`, for which the ΔTm in assay [1] is -1.25 °C; in assay [2] it was -1.3 °C.

These data come from ChEMBL document CHEMBL5308504, “Tm Shift (DSF) assay results for EUbOPEN Chemogenomics Library” (2023).
